These results are taken from PubChem BioAssay.

Test [1] can be described thus: resazurin metabolic signal in HepG2 cells – cell-based, resazurin fluorescence, 24 h, PK04 Diversity Set, profiling panel (AID 1172). Note: test concentration not given here. The conditions noted are these: HepG2 viability, higher = more signal. For orientation: The colour change of resazurin is a common sign of viable cells or microbes.
Test [2] can be described thus: budding yeast growth changes without added modifier – OD600, strain BY4716, 24 h, basal condition, primary screen (AID 1173). The conditions noted are these: S. cerevisiae BY4716 growth, OD600, 24 h; higher = more signal, called active from +8 up or from −8 down.
Test [3] can be described thus: viability profiling in MM1S myeloma cells – cell-based, resazurin fluorescence, basal, 24 h, PK04 Diversity Set, profiling panel (AID 1174).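 Note: MM1S multiple myeloma cell line; test concentration not given here.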 Particulars: higher = more signal, called active from +8 up or from −8 down.
For test [4], the target named is Dihydroorotate dehydrogenase (quinone), mitochondrial (Plasmodium falciparum (isolate 3D7)) (UniProt Q08210). Put plainly: inhibition of P. falciparum DHODH – biochemical, C-terminal His tag, absorbance 600 nm, primary screen (AID 1175).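 Note: recombinant parasite enzyme with a five histidine tag at its C terminus; test concentration not given here.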 The conditions noted are these: PfDHODH enzyme, DCIP absorbance 600 nm; higher = more signal, called active from +8 up or from −8 down.
Dihydroorotate dehydrogenase (quinone), mitochondrial (Plasmodium falciparum (isolate 3D7)), sequence (Q08210 whole entry, looked up): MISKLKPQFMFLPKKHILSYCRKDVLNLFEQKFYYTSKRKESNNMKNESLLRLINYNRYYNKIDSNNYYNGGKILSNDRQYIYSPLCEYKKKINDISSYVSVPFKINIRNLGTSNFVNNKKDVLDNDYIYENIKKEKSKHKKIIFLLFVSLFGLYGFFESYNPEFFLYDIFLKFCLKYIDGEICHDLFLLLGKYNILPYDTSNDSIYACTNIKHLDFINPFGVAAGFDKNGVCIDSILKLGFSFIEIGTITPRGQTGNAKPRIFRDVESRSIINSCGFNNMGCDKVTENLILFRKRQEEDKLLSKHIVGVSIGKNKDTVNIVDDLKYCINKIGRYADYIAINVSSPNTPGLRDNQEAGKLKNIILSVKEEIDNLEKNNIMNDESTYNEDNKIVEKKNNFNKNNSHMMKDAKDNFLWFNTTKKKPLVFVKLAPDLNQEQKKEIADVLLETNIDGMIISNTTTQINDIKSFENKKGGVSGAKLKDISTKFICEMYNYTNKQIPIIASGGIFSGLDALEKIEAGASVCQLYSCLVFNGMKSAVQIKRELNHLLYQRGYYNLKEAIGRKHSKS

Test [5] is described as follows: inhibition of PAO1 biofilm formation – strain PAO1, LB-PBS medium, absorbance 600 nm, primary screen (AID 1176). Note: test concentration not given here. The conditions noted are these: P. aeruginosa PAO1 growth/biofilm, A600, 12 h; higher = more signal.
Test [6] in a line: growth modulation of vineyard yeast isolate – strain RM11-1a, OD600, basal, 24 h, primary screen (AID 1177).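 Note: cultures grown under basal conditions with no added stressor; test concentration not given here.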 The conditions noted are these: S. cerevisiae RM11-1a growth, OD600, 24 h; higher = more signal, called active from +8 up or from −8 down.
Test [7] can be described thus: growth of efflux-deficient E. coli DRC39 – strain DRC39, OD650, 24 h, E. coli filamentation inducers, primary screen (AID 1178).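 Note: growth measured as culture turbidity by optical density at 650 nm; test concentration not given here.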 The conditions noted are these: E. coli DRC39 acrAB, higher = more signal, called active from +8 up or from −8 down.
Test [8] can be described thus: growth of efflux-deficient E. coli DRC39 – strain DRC39, OD650, 48 h, E. coli filamentation inducers, primary screen (AID 1179).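 Note: screen aims at cell division blockers that make cells filament.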 Particulars: E. coli DRC39 delta-acrAB growth, higher = more signal, called active from +8 up or from −8 down.
Test [9] in a line: viability profiling in RPMI8226 myeloma cells – cell-based, resazurin fluorescence, basal, 24 h, PK04 Diversity Set, profiling panel (AID 1180).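 Note: RPMI8826 multiple myeloma cell line at 5000 cells per well; test concentration not given here.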 Particulars: higher = more signal.
Test [10] concerns the target E3 ubiquitin-protein ligase XIAP (Homo sapiens) (UniProt P98170). Put plainly: small molecules binding XIAP protein – biophysical, small-molecule microarray, fluorescence 635 nm, primary screen (AID 1181).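 Note: score merges 667 nm emission and signal to noise over triplicate slides.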 The conditions noted are these: higher = more signal.

Calls of active or inactive are those of the source. Unless noted, the rule behind the calls is not given here.

E3 ubiquitin-protein ligase XIAP (Homo sapiens), sequence (P98170 whole entry, looked up): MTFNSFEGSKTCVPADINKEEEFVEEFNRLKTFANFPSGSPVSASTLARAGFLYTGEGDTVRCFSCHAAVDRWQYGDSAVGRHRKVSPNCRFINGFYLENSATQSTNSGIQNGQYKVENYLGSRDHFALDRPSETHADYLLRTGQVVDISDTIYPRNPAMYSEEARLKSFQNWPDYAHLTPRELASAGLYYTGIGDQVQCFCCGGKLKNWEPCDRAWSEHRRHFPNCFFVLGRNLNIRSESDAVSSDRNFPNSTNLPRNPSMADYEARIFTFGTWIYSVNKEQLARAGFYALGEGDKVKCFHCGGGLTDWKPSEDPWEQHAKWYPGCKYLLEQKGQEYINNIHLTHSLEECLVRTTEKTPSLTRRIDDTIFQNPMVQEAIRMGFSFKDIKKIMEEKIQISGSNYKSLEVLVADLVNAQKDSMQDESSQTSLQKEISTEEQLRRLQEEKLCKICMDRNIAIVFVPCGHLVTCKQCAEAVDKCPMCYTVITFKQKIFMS

For `C=CCOC(=O)[C@H]1[C@@H]2C(=O)O[C@@H](c3ccccc3)[C@@H](c3ccccc3)N2[C@@H](c2ccc(OCCOC(=O)[C@H]3C[C@H]4C(=O)N5CCC[C@H]5C(=O)N4[C@H]3c3cccc(OCCO)c3)cc2)[C@]12C(=O)Nc1ccc(I)cc12`, the z-score is 0.187 in test [1]; 0.0932 (inactive) in test [2]; -0.376 (inactive) in test [3]; -0.102 (inactive) in test [5]; -0.442 (inactive) in test [6]; -0.277 (inactive) in test [7]. Also, the figures for the z-score in test [8] and in [9] were -0.553 (inactive) and 0.0614, respectively. In addition, the composite z-score is -15.3 (active) in test [4] and 0.724 in [10].
As for `CCOC(=O)NN=C1C[C@@H](O)[C@@H](O)[C@@H]2[C@@H]3C(=O)N(C(C)(C)C)C(=O)[C@@H]3CC[C@@H]12`, the z-score is -0.119 in [1]; 0.381 (inactive) in test [2]; -0.387 (inactive) in test [3]; -0.495 (inactive) in test [5]; -1.23 (inactive) in test [6]; -0.654 (inactive) in [7]. Also, the z-score in test [8] was -0.0961 (inactive); in [9], -0.559. Besides, the composite z-score in test [4] is 0.0062 (inactive); in [10], 0.167.
Turning to `CC[C@@H](c1ccccc1)n1c(=O)n2n(c1=O)[C@H]1[C@H](O)[C@@H]3O[C@@H]3C(=NOCC(C)C)[C@H]1CC2`, the z-score in test [1] was -0.0871; in test [2] it was 0.747 (inactive); in [3], -0.349 (inactive); in test [5], -0.413 (inactive); in test [6], 0.49 (inactive); in [7] it was 0.258 (inactive). The z-score was -1.31 (inactive) in test [8] and 0.0402 in test [9]. Moreover, the composite z-score is 0.777 (inactive) in [4] and -0.0525 in test [10].
As to `CC(=O)OC[C@H]1O[C@H](C#CCCCc2ccccc2)C=C[C@@H]1OC(C)=O`, the z-score in test [1] was -0.22; in test [2] it was -2.31 (inactive); in test [3], -4.16 (inactive); in [5] it was -0.0569 (inactive); in test [6], 0.291 (inactive); in test [7], 0.387 (inactive). The z-score was -0.0416 (inactive) in test [8] and -2.47 in test [9]. In addition, the composite z-score in test [4] was -0.791 (inactive); in [10], 0.072.
`COC(=O)CC=C[C@@H](C)[C@@H](C=NO[C@@H](C)c1cc(-c2c(C)cc(C)cc2C)no1)OC`: the z-score was -0.295 in [1]; -0.408 (inactive) in test [2]; -0.656 (inactive) in test [3]; -0.728 (inactive) in test [5]; -0.357 (inactive) in [6]; -0.716 (inactive) in [7]. Besides, the z-score is -2.26 (inactive) in [8] and 0.197 in test [9]. Besides, the composite z-score in [4] is -2.58 (inactive); in [10], -0.124.
On to `COc1ccc(OC[C@H]2Cc3c(-c4ccccc4)nc4c(c3CO2)CN(CCOc2ccccc2)CC4)cc1`, for which the z-score was -0.376 in test [1]; -2.37 (inactive) in [2]; -0.0593 (inactive) in [3]; -0.765 (inactive) in test [5]; -0.314 (inactive) in test [6]; -1.17 (inactive) in test [7]. Further, the figures for the z-score in test [8] and in test [9] were -0.458 (inactive) and 0.578, respectively. Further, the figures for the composite z-score in test [4] and in test [10] were -3.16 (inactive) and -0.111, respectively.
With `CCCCCN1CC=CC23O[C@@H]4C=CCOC(=O)[C@@H]4[C@H]2C(=O)N(CCCCCCO)[C@@H]3C1=O` (stereo not given in full), the z-score was 0.547 in test [1]; 0.428 (inactive) in test [2]; 0.806 (inactive) in [3]; 0.454 (inactive) in [5]; 0.151 (inactive) in [6]; 0.282 (inactive) in test [7]. Moreover, the figures for the z-score in test [8] and in test [9] were 0.225 (inactive) and 0.922, respectively. For the same compound, the results for the composite z-score in [4] and in [10] were -0.473 (inactive) and 0.114, respectively.
With `CC1CC/C=C\[C@H]2OC34C=CCN(C(C)C)C(=O)[C@H]3N(CCCO)C(=O)[C@@H]4C2C(=O)O1` (stereo not given in full), the z-score in [1] is 0.49; in test [2], -0.404 (inactive); in test [3], 0.48 (inactive); in test [5], -0.91 (inactive); in test [6], -0.467 (inactive); in test [7], 1.05 (inactive). Besides, the z-score was 0.634 (inactive) in [8] and 0.817 in test [9]. Further, the figures for the composite z-score in test [4] and in test [10] were 0.395 (inactive) and 0.0131, respectively.
For the compound `Cc1ccc(C2CC=C(C(=O)O)CN2S(=O)(=O)c2ccc(C)cc2)cc1` (stereo not given), the z-score in [1] was -0.719; in test [2], -0.0489 (inactive); in [3] it was -0.955 (inactive); in test [5] it was 0.396 (inactive); in test [6], 0.603 (inactive); in test [7] it was -0.799 (inactive). The values for the z-score in test [8] and in test [9] were -1.52 (inactive) and -1.54, respectively. The composite z-score in test [4] is 1.23 (inactive); in [10] it was -0.102.
As for `COC(=O)[C@@H]1N=C(c2ccc(OCCCO)cc2)O[C@@H]1c1ccccc1N=[N+]=[N-]`, the z-score in test [1] is 1.92; in test [2] it was -4.88 (inactive); in test [3] it was 0.856 (inactive); in [5], 1.2 (inactive); in test [6], -0.82 (inactive); in test [7], 2.09 (inactive). Also, the results for the z-score in test [8] and in test [9] were 0.995 (inactive) and 0.0154, respectively. The results for the composite z-score in test [4] and in [10] were 0.458 (inactive) and 0.267, respectively.
For the compound `COCCOC(=O)N1C(=O)[C@@]2(c3cc(C#CC4(O)CCCCCC4)ccc31)[C@H](C(=O)N1CCN(c3ncccn3)CC1)[C@H]1C(=O)O[C@H](c3ccccc3)[C@H](c3ccccc3)N1[C@@H]2c1ccc(OCCO)cc1`, the z-score is -0.324 in test [1]; 1.44 (inactive) in [2]; 0.712 (inactive) in [3]; 2.53 (inactive) in test [5]; 2.98 (inactive) in [6]; -0.446 (inactive) in test [7]. Besides, the z-score in test [8] was 0.293 (inactive); in test [9] it was 0.928. For the same compound, the figures for the composite z-score in test [4] and in [10] were -0.0915 (inactive) and -0.0749, respectively.
For `C[C@@H](c1ccccc1)N1C(=O)[C@H]2[C@H]3[C@H](O)[C@H](O)CC(=NOC[C@@H](O)COCc4ccco4)[C@@H]3CC[C@H]2C1=O`, the z-score in [1] was -0.52; in [2], 0.984 (inactive); in test [3], -0.422 (inactive); in test [5], 0.176 (inactive); in test [6] it was 0.819 (inactive); in [7], -0.892 (inactive). Moreover, the z-score in test [8] is -0.41 (inactive); in test [9] it was 0.2. Also, the composite z-score was 0.407 (inactive) in test [4] and -0.131 in test [10].
On to `COCCCNC(=O)[C@]1(CCC(=O)OC(C)(C)C)N=C(c2ccc(OCCCO)cc2)O[C@@H]1c1ccccc1N=[N+]=[N-]`, for which the z-score in test [1] was 1.18; in test [2] it was -0.334 (inactive); in test [3] it was -0.637 (inactive); in [5] it was 0.149 (inactive); in test [6], 0.149 (inactive); in [7], 0.615 (inactive). The z-score in test [8] was 0.0528 (inactive); in test [9], -0.128. The composite z-score was 0.08 (inactive) in test [4] and 0.121 in test [10].
